Data on 39 compounds can be found in PubChem BioAssay.

The structures appear in SMILES notation. Potency and affinity values are given separately. Activity calls are given as the source filed them. How the calls were made is not given here.

This assay in a line: A549 cell cytotoxicity, dose response, cytotoxicity control, plate reader, cherry-pick, antagonist series (AID 743412).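 Further: 0% = neutral control wells and -100% = positive control wells.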 The note with it: series mostly up to 26 µM; activity change, negative = cytotoxicity: at the top concentration.
Consider `O=C(Nc1nc2ccccc2s1)c1ccc2sc([C@H]3C[C@H](O)[C@@H](CO)O3)nc2c1`, for which the “activity change, negative = cytotoxicity” value is -15.5% (inactive).

Turning to `COc1cccc(-c2cc(C(=O)Nc3cccc(O)c3)no2)c1`, the “activity change, negative = cytotoxicity” value was 3.02% (inactive).

Take `O=c1c2c(nc3cc(-c4ccc(F)cc4)[nH]n13)CCCC2`: the “activity change, negative = cytotoxicity” value was 2.92% (inactive).

As for `c1ccc(-n2nnnc2Sc2ncnc3sc4c(c23)CCCC4)cc1`, the “activity change, negative = cytotoxicity” value is -5.31% (inactive).

In the case of `CC(C)(C)c1ccc(-c2nc(-c3ccncc3)no2)cc1`, the “activity change, negative = cytotoxicity” value is 7.98% (inactive).

Take `O=C(O)c1cccc(-c2noc(-c3cccc(Cl)c3)n2)c1`: the “activity change, negative = cytotoxicity” value is -0.606% (inactive).

`O=C(CCCc1ccccc1)Nc1cccc(C(=O)O)c1`: the “activity change, negative = cytotoxicity” value was 0.999% (inactive).

With `CC1CCCN(c2ncnc3c2cnn3-c2ccccc2)C1` (centres undefined), the “activity change, negative = cytotoxicity” value was -16.6% (inactive).

As to `Cc1ccc(-c2nc(-c3ccncc3)no2)cc1C`, the “activity change, negative = cytotoxicity” value was -13.3% (inactive).

With `O=C(O)c1ccc(N/N=C/c2c[nH]c3ccccc23)cc1`, the “activity change, negative = cytotoxicity” value was -5.6% (inactive).

For the compound `COc1ccc2nc(-c3ccc(F)cc3)sc2c1`, the “activity change, negative = cytotoxicity” value was 22.4% (inactive).

For the compound `COc1ccc(C(=O)Nc2ccc3ccccc3c2)cc1`, the “activity change, negative = cytotoxicity” value was -6.09% (inactive).

For `COc1ccccc1CCn1cnc(-c2ccccc2OC)c1C(C)C`, the “activity change, negative = cytotoxicity” value is -11.8% (inactive).

With `Cc1ccc(-c2cnn3c(N4CCOCC4)cc(C)nc23)cc1`, the “activity change, negative = cytotoxicity” value is 55% [at 12 µM] (inactive).

As for `Cc1c(C)c2ccc(OCC(=O)Nc3nccs3)cc2oc1=O`, the “activity change, negative = cytotoxicity” value was 7.2% (inactive).

Consider `C=CCNC(=O)c1c(Cl)nc(C)c([N+](=O)[O-])c1C`, for which the “activity change, negative = cytotoxicity” value is -3.38% (inactive).

Consider `C[C@H](CO)N1C[C@H](C)[C@H](CN(C)C(=O)Cc2ccccc2)OCCCC[C@H](C)Oc2ccc(NC(=O)Nc3ccc(C(F)(F)F)cc3)cc2C1=O`, for which the “activity change, negative = cytotoxicity” value is -31.9% (inactive).

On to `O=C(Nc1nc(-c2ccc(S(=O)(=O)N3CCOCC3)cc2)cs1)c1ccccc1`, for which the “activity change, negative = cytotoxicity” value was 1.95% (inactive).

For `CCc1ccn2cc(-c3cc(-c4ccccc4)no3)nc2c1`, the “activity change, negative = cytotoxicity” value is -18.6% (inactive).

Turning to `Cc1ccccc1C(=O)Nc1nnc(-c2ccco2)s1`, the “activity change, negative = cytotoxicity” value was 10.8% (inactive).

Take `CN(C)c1ccc(C(=O)Nc2nc3c(s2)CCCC3)cc1`: the “activity change, negative = cytotoxicity” value was -19.1% (inactive).

As to `CC(=O)N1CCCC(c2cc(C(=O)Nc3ccccc3)no2)C1` (centres undefined), the “activity change, negative = cytotoxicity” value is -8.24% (inactive).

`CCOC(=O)c1sc(NC(=O)Nc2ccccc2F)nc1C`: the “activity change, negative = cytotoxicity” value was -9.54% (inactive).

On to `COc1ccc(-n2nnnc2-c2nc3ccccc3s2)cc1`, for which the “activity change, negative = cytotoxicity” value was -7.93% (inactive).

On to `C=CCN1CCN(C(=O)CCCc2ccccc2)CC1`, for which the “activity change, negative = cytotoxicity” value is 77.5% (inactive).

As to `Cc1ccc2nc(-c3ccc(NC(=O)c4cccnc4)cc3)oc2c1`, the “activity change, negative = cytotoxicity” value is -1.26% (inactive).

Turning to `Cc1ccc(-n2ncc3c(N4CCN(c5ccccc5)CC4)ncnc32)c(C)c1`, the “activity change, negative = cytotoxicity” value is 14.8% (inactive).

Regarding `Cc1ccc(-c2noc(-c3cccs3)n2)cc1`, the “activity change, negative = cytotoxicity” value was 54.7% (inactive).

Regarding `COc1ccc(NC(=O)Nc2cccc([N+](=O)[O-])c2)cc1Cl`, the “activity change, negative = cytotoxicity” value was -43.4% (inactive).

Turning to `c1ccc(COc2ccc(OCCCN3CCCC3)cc2)cc1`, the “activity change, negative = cytotoxicity” value is -25.5% (inactive).

With `COc1ccc(-n2ncc3c(N4CCC(C)CC4)ncnc32)cc1`, the “activity change, negative = cytotoxicity” value is -0.823% (inactive).

Take `COc1ccc2sc(NC(=O)c3ccco3)nc2c1`: the “activity change, negative = cytotoxicity” value is -24.6% (inactive).

For the compound `CN(C)c1ccc(-c2nc3cc(N)ccc3o2)cc1`, the “activity change, negative = cytotoxicity” value was 1.81% (inactive).

As for `COC(=O)c1ccc2nc(NC(=O)C(C)(C)C)sc2c1`, the “activity change, negative = cytotoxicity” value is 20.9% (inactive).

Take `CCC(=O)Nc1cc2nn(-c3ccc(OC)cc3)nc2cc1C`: the “activity change, negative = cytotoxicity” value is 9.09% (inactive).

As for `Cc1nc2c(OCCC3CCCCC3)cccn2c1N(C)C(=O)CCC1CCCC1`, the “activity change, negative = cytotoxicity” value was 28.5% (inactive).

In the case of `O=C(CN1C(=O)c2ccccc2S1(=O)=O)Nc1ncc(Cl)cc1Cl`, the “activity change, negative = cytotoxicity” value is 27.4% (inactive).

On to `COc1ccc(-n2sc3ccc(F)cc3c2=O)cc1`, for which the “activity change, negative = cytotoxicity” value is -28.4% (inactive).

As for `Cc1ccc(-c2csc(Nc3ccccn3)n2)cc1`, the “activity change, negative = cytotoxicity” value is 10.8% (inactive).
